# Data published in PubChem BioAssay (Tox21).
# Results filed as inconclusive are left out. A call without a number means that no potency is given here. Unmarked numbers belong to inactive results. Activity calls are given as the source filed them. Calls come from the whole dose curve; as a rule, active = well fitted curve in the direction sought with a large enough effect in the repeat runs; inconclusive = weak or mixed curves; inactive = no such curve, though single readings can be large; an effect the other way counts as inactive or inconclusive.
# Columns and labels:
# [1] = molecular target: Cytochrome P450 2C19 (Homo sapiens) (UniProt P33261); assay: Cytochrome P450 Family 2 Subfamily C Member 19 (CYP2C19) small molecule antagonists: luciferase reporter qHTS assay (AID 1671197); note: nearly all actives have a fitted effect of over 65% in size; note: potency is the fitted concentration of half-maximal effect; for activity change, negative = inhibition: series mostly up to about 120 µM
# Chain of Cytochrome P450 2C19 (Homo sapiens) (P33261 whole entry, looked up): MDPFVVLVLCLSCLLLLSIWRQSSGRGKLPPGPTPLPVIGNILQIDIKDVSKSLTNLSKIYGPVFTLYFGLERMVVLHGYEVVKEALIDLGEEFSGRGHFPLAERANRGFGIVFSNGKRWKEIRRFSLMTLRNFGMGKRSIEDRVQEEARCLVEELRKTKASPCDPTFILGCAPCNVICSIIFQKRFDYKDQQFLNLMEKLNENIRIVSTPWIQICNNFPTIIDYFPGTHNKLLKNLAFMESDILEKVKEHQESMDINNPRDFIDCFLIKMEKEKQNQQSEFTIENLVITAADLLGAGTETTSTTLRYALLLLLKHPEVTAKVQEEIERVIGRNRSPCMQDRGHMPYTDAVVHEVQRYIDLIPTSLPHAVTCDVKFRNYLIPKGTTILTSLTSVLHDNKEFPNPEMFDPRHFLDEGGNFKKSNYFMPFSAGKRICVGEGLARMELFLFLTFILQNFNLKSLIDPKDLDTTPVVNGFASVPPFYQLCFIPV
# Outline: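 P450-Glo CYP2C19 screening system; proluciferin substrate; DMSO compound stocks; 10 min RT preincubation; NADPH regeneration, 1 h at 37C; luciferin detection reagent, 20 min RT; luminescence as RLU.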
# [2] = molecular target: Cytochrome P450 2C9 (Homo sapiens) (UniProt P11712); assay: Cytochrome P450 Family 2 Subfamily C Member 9 (CYP2C9) small molecule antagonists: luciferase reporter qHTS assay (AID 1671198); note: nearly all actives have a fitted effect of over 50% in size; note: potency is the fitted concentration of half-maximal effect; for activity change, negative = inhibition: series mostly up to about 120 µM
# Chain of Cytochrome P450 2C9 (Homo sapiens) (P11712 whole entry, looked up): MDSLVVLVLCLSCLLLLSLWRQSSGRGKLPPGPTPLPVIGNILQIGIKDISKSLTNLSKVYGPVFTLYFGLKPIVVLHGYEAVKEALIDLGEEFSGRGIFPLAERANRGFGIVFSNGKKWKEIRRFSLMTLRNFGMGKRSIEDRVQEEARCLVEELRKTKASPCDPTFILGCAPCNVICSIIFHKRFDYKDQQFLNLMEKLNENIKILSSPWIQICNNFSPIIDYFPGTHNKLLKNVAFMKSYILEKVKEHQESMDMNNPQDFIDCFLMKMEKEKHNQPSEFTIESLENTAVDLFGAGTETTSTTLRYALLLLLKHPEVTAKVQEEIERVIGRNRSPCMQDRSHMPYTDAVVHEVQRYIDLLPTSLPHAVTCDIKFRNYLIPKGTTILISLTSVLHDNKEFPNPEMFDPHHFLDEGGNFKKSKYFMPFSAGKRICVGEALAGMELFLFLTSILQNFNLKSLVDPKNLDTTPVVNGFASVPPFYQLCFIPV
# Outline: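 CYP2C9 activity was measured with a P450-Glo proluciferin substrate. Enzyme–substrate mix was held with compound for 10 min at room temperature, then NADPH regeneration solution was added for 1 h at 37C. Luciferin product was read as luminescence.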
# [3] = molecular target: Cytochrome P450 1A2 (Homo sapiens) (UniProt P05177); assay: Cytochrome P450 Family 1 Subfamily A Member 2 (CYP1A2) small molecule antagonists: luciferase reporter qHTS assay (AID 1671199); note: nearly all actives have a fitted effect of over 50% in size; note: potency is the fitted concentration of half-maximal effect; for activity change, negative = inhibition: series mostly up to about 120 µM
# Chain of Cytochrome P450 1A2 (Homo sapiens) (P05177 whole entry, looked up): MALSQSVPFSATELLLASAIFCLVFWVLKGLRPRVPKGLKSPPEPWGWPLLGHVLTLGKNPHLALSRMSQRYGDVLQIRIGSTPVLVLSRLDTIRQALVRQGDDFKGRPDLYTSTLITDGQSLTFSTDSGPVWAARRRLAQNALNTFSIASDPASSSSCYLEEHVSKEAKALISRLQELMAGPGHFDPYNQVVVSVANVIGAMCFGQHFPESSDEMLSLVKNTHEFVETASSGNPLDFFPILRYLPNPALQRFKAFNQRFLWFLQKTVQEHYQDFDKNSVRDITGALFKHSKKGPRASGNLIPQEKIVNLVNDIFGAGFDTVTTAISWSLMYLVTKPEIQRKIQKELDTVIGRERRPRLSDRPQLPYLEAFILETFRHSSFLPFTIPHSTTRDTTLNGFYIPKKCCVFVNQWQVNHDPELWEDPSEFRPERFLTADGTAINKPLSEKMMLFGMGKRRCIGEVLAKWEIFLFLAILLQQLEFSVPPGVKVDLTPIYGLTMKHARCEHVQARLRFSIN
# Outline: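 Enzymatic CYP1A2 assay, human, luminescent: 10 min compound–enzyme–substrate preincubation, 1 h NADPH-dependent turnover, 20 min detection step, room temperature throughout. Reduced light indicates lower CYP1A2 activity.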
# [4] = molecular target: Voltage-gated inwardly rectifying potassium channel KCNH2 (Homo sapiens) (UniProt Q12809); assay: Human Ether-a-go-go-Related Gene (hERG) channel small molecule antagonists: fluorescence cell-based qHTS assay (AID 1671200);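 note: hERG-expressing U2OS cells given a thallium stimulus after FluxOR II dye loading; series mostly up to about 77 µM; nearly all actives have a fitted effect of over 50% in size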
# Chain of Voltage-gated inwardly rectifying potassium channel KCNH2 (Homo sapiens) (Q12809 whole entry, looked up): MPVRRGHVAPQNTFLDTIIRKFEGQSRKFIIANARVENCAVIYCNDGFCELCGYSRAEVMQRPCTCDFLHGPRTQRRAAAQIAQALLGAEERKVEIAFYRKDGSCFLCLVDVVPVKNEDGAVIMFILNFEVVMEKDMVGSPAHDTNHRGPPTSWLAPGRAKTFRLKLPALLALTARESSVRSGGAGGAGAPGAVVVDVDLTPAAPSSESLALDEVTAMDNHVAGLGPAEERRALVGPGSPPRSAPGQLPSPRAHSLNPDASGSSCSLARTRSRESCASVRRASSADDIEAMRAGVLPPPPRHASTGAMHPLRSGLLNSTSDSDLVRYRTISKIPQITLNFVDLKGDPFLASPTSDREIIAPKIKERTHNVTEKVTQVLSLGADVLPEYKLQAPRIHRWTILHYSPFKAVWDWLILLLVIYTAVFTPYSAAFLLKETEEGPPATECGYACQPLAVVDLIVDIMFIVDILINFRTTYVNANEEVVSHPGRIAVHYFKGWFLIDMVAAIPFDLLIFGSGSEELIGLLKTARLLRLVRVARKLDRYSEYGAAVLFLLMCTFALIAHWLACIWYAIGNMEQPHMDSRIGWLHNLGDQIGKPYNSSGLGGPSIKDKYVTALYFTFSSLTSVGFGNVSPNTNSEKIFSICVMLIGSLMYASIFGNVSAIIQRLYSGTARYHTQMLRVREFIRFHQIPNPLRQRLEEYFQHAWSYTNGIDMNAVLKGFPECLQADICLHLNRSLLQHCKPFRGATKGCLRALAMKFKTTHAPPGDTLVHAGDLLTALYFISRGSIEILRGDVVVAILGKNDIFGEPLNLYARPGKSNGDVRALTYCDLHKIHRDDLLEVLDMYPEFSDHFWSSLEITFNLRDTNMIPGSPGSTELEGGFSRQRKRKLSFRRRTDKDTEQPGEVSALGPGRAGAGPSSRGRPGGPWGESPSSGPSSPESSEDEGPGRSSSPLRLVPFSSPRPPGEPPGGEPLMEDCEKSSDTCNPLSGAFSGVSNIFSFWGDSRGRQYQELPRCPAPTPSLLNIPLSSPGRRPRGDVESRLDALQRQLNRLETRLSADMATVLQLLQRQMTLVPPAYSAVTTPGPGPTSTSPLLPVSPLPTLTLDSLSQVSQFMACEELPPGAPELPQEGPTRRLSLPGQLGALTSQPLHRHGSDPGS
# Outline: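 U2OS cells expressing the channel were plated at 1000 cells/well, incubated overnight at 37 C, then loaded with FluxOR II thallium-sensitive dye for 1 h at room temperature in the dark, with a further 10 min at room temperature before stimulation.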
# [5] = molecular target: Cytochrome P450 3A4 (Homo sapiens) (UniProt P08684); assay: Cytochrome P450 Family 3 Subfamily A Member 4 (CYP3A4) small molecule antagonists: luciferase reporter qHTS assay (AID 1671201); note: nearly all actives have a fitted effect of over 50% in size; note: potency is the fitted concentration of half-maximal effect; for activity change, negative = inhibition: series mostly up to about 120 µM
# Chain of Cytochrome P450 3A4 (Homo sapiens) (P08684 whole entry, looked up): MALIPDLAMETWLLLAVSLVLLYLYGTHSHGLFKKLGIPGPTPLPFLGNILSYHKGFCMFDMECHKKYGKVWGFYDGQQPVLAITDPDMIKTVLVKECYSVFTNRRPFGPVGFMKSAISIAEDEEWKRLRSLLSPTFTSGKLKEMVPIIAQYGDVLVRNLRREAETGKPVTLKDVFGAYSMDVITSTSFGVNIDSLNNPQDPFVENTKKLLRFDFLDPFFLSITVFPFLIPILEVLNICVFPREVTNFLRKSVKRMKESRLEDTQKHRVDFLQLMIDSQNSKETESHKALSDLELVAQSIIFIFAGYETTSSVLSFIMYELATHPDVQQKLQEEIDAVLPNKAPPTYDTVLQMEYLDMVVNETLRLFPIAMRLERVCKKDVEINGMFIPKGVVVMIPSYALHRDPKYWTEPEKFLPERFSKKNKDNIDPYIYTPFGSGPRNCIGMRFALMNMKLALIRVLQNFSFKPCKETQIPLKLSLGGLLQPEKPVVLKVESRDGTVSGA
# Outline: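 P450-Glo CYP3A4 system with proluciferin substrate; compounds preincubated 10 min RT with enzyme-substrate mix, then NADPH regeneration added for 1 h RT. Detection reagent 20 min, luminescence read as relative luminescence units.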
smiles,measurement,setting,value
CCCCCOC(=O)Nc1nc(=O)n([C@@H]2O[C@H](C)[C@@H](O)[C@H]2O)cc1F,Potency,[1],inactive
same,Potency,[2],inactive
same,Potency,[3],inactive
same,Potency,[4],inactive
same,Potency,[5],inactive
CCN1CCN(c2cc3c(cc2F)c(=O)c(C(=O)O)cn3C2CC2)CC1,Potency,[1],inactive
same,Potency,[2],inactive
same,Potency,[3],inactive
same,Potency,[4],inactive
same,Potency,[5],inactive
C=C(C)C1CC=C(C)C(O)C1 (stereo not given),Potency,[1],inactive
same,Potency,[2],inactive
same,Potency,[3],40.1 µM (active)
same,Potency,[4],inactive
same,Potency,[5],inactive
NC(CS)C(=O)O (stereo not given),Potency,[1],inactive
same,Potency,[2],inactive
same,Potency,[3],17.4 µM (active)
same,Potency,[4],inactive
same,Potency,[5],inactive
OCC(CO)(CO)COCC(CO)(CO)CO,Potency,[1],inactive
same,Potency,[2],inactive
same,Potency,[4],inactive
same,Potency,[5],inactive
CCO[Si](C)(OCC)OCC,Potency,[1],inactive
same,Potency,[2],inactive
same,Potency,[4],inactive
same,Potency,[5],28.3 µM (active)
N#CCN(CC#N)CCN(CC#N)CC#N,Potency,[1],inactive
same,Potency,[2],inactive
same,Potency,[4],inactive
same,Potency,[5],inactive
O=C(O)c1ccc[n+]([O-])c1,Potency,[1],inactive
same,Potency,[2],inactive
same,Potency,[3],inactive
same,Potency,[4],inactive
same,Potency,[5],inactive
OC/C=C/c1ccccc1,Potency,[1],74.3 µM (active)
same,Potency,[2],52.6 µM (active)
same,Potency,[4],inactive
same,Potency,[5],inactive
O=C(O)C1CCC1,Potency,[1],inactive
same,Potency,[2],inactive
same,Potency,[3],inactive
same,Potency,[4],inactive
same,Potency,[5],inactive
CCCCc1ccc2cccc(S(=O)(=O)O)c2c1,Potency,[1],inactive
same,Potency,[2],37.3 µM (active)
same,Potency,[4],inactive
same,Potency,[5],inactive
C(=C(c1ccccc1)c1ccccc1)c1ccccc1,Potency,[1],5.03 µM (active)
same,Potency,[2],5.03 µM (active)
same,Potency,[3],35.6 µM (active)
same,Potency,[5],inactive
CSc1ccc(C=O)cc1,Potency,[1],inactive
same,Potency,[2],inactive
same,Potency,[4],inactive
same,Potency,[5],inactive
Nc1ccc2cc(S(=O)(=O)O)ccc2c1,Potency,[1],39.9 µM (active)
same,Potency,[2],50.2 µM (active)
same,Potency,[4],inactive
same,Potency,[5],inactive
CC(C)COC(=O)c1ccccc1O,Potency,[1],inactive
same,Potency,[2],inactive
same,Potency,[4],inactive
same,Potency,[5],inactive
NCCNC(=O)c1ccc(Cl)cn1,Potency,[1],inactive
same,Potency,[2],inactive
same,Potency,[4],inactive
same,Potency,[5],inactive
CCCOc1ccccc1-c1nc2n[nH]nc2c(=O)[nH]1,Potency,[1],inactive
same,Potency,[2],inactive
same,Potency,[4],inactive
same,Potency,[5],inactive
O=C1OC(=O)c2cc([N+](=O)[O-])ccc21,Potency,[1],inactive
same,Potency,[2],inactive
same,Potency,[4],inactive
same,Potency,[5],inactive
CCC(C)OC(=O)N1CCCCC1CCO (stereo not given),Potency,[1],35.6 µM (active)
same,Potency,[2],79.6 µM (active)
same,Potency,[4],inactive
same,Potency,[5],inactive
CN(C)CCOC(c1ccc(Cl)cc1)c1ccccn1 (stereo not given),Potency,[1],inactive
same,Potency,[2],inactive
same,Potency,[4],inactive
CN1[C@@H]2CC[C@H]1CC(NC(=O)n1c(=O)[nH]c3ccccc31)C2 (stereo not given in full),Potency,[1],inactive
same,Potency,[2],inactive
same,Potency,[3],inactive
same,Potency,[5],inactive
NC(=O)c1c(Cl)cccc1Cl,Potency,[1],20 µM (active)
same,Potency,[2],inactive
same,Potency,[4],inactive
same,Potency,[5],31.7 µM (active)
NC1CCN(c2cccc(Cl)n2)CC1,Potency,[1],inactive
same,Potency,[2],inactive
same,Potency,[4],inactive
same,Potency,[5],inactive
C/C=C1\C(=O)C[C@H]2[C@@H]3CCC4=CC(=O)CC[C@]4(C)[C@H]3CC[C@]12C,Potency,[1],6.2 µM (active)
same,Potency,[2],15.6 µM (active)
same,Potency,[3],inactive
same,Potency,[5],inactive
C=CCn1c(=O)n([C@@H]2O[C@H](CO)[C@@H](O)[C@H]2O)c2nc(N)[nH]c(=O)c21,Potency,[1],inactive
same,Potency,[2],inactive
same,Potency,[4],inactive
same,Potency,[5],inactive
CC(C)(C)C(=O)/C=C/c1ccc(Cl)cc1,Potency,[1],7.96 µM (active)
same,Potency,[2],63.3 µM (active)
same,Potency,[3],22.4 µM (active)
same,Potency,[5],inactive
C=C(C)[C@H]1CC=C(C)CC1,Potency,[1],inactive
same,Potency,[2],inactive
same,Potency,[4],inactive
same,Potency,[5],inactive
CC1CCN(CCCC(=O)c2ccc(F)cc2)CC1,Potency,[1],34.7 µM (active)
same,Potency,[2],inactive
same,Potency,[3],inactive
same,Potency,[5],inactive
Cc1ncc(CSSCc2cnc(C)c(O)c2CO)c(CO)c1O,Potency,[1],15.5 µM (active)
same,Potency,[2],8.71 µM (active)
same,Potency,[4],inactive
COc1cc(CCC(C)=O)ccc1O,Potency,[1],inactive
same,Potency,[2],inactive
same,Potency,[4],inactive
same,Potency,[5],inactive
CC(C)c1cccc(O)c1,Potency,[1],inactive
same,Potency,[2],inactive
same,Potency,[4],inactive
same,Potency,[5],inactive
FC(F)(F)C(F)(F)C(F)(F)C(F)(F)C(F)(F)C(F)(F)C(F)(F)C(F)(F)C(F)(F)C(F)(F)F,"activity change, negative = inhibition",[1],-6.18% [at 10.5 µM]
same,"activity change, negative = inhibition",[2],-5.26% [at 10.5 µM]
same,"activity change, negative = inhibition",[3],-15.3% [at 10.5 µM]
same,"activity change, negative = inhibition",[4],1.96% [at 6.97 µM]
same,"activity change, negative = inhibition",[5],-3.38% [at 10.5 µM]
O=[N+]([O-])c1ccc(CCO)cc1,Potency,[1],inactive
same,Potency,[2],inactive
same,Potency,[5],inactive
CCC(=O)Nc1cccc(N)c1,Potency,[1],inactive
same,Potency,[2],inactive
same,Potency,[4],inactive
CSc1nc(NC2CC2)nc(NC(C)(C)C)n1,Potency,[1],20 µM (active)
same,Potency,[2],35.6 µM (active)
same,Potency,[3],2.52 µM (active)
same,Potency,[5],39.9 µM (active)
CCCC(=O)O[C@]1(C(=O)CCl)[C@@H](C)C[C@H]2[C@@H]3CCC4=CC(=O)C=C[C@]4(C)[C@@]3(F)C(=O)C[C@@]21C,Potency,[1],7.76 µM (active)
same,Potency,[3],inactive
C=C(C)C(=O)NCCCN(C)C,Potency,[1],inactive
same,Potency,[2],inactive
same,Potency,[4],inactive
same,Potency,[5],inactive
COc1cc(O)cc(O)c1,Potency,[1],30.9 µM (active)
same,Potency,[2],inactive
same,Potency,[4],inactive
NC(=O)c1ncn([C@@H]2O[C@H](CO)[C@@H](O)[C@H]2O)c1N,Potency,[1],inactive
same,Potency,[2],inactive
same,Potency,[3],inactive
same,Potency,[4],inactive
same,Potency,[5],inactive
CO[Si](CCCNCCC[Si](OC)(OC)OC)(OC)OC,Potency,[1],inactive
same,Potency,[2],inactive
same,Potency,[3],inactive
same,Potency,[4],inactive
same,Potency,[5],inactive
CCCCCCCCCCCCCCCCCCOCC(O)CO (stereo not given),Potency,[1],inactive
same,Potency,[2],inactive
same,Potency,[4],inactive
same,Potency,[5],inactive
NC(=S)Nc1cccc2ccccc12,"activity change, negative = inhibition",[1],-10% [at 10.5 µM]
same,"activity change, negative = inhibition",[3],-26.4% [at 10.5 µM]
same,"activity change, negative = inhibition",[4],1.12% [at 6.97 µM]
same,"activity change, negative = inhibition",[5],1.29% [at 10.5 µM]
